Among all 5,500 compounds or so, about 2,000 (36%) were called active. Another 18% or so got no clear call; they are omitted. Cut-off read from the data, not from the text of the source: active = normalized growth mostly below about 0.91 (no sharp cut-off); inconclusive = no clear call, values can overlap the other calls; inactive = mostly above about 0.92. This is one part of the list.
Assay: chemical genetic growth profiling, strain panel (AID 1159580);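 note: tested at 20 µM; growth read once vehicle control cultures reached saturation at 30 °C; 1 = growth at the plate median or of vehicle wells; lower values mean less growth of the strain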
Settings: growth OD
[1] = S. cerevisiae deletion strains, locus YAL013W, strain DEP1, hits give low values
[2] = S. cerevisiae deletion strains, locus YBR229C, strain ROT2, hits give low values
[3] = S. cerevisiae deletion strains, locus YCL061C, strain MRC1, hits give low values
[4] = S. cerevisiae deletion strains, locus YDL101C, strain DUN1, hits give low values
[5] = S. cerevisiae deletion strains, locus YDL134C, strain PPH21, hits give low values
[6] = S. cerevisiae deletion strains, locus YDR150W, strain NUM1, hits give low values
[7] = S. cerevisiae deletion strains, locus YEL061C, strain CIN8, hits give low values
[8] = S. cerevisiae deletion strains, locus YGR078C, strain PAC10, hits give low values
[9] = S. cerevisiae deletion strains, locus YHR030C, strain SLT2, hits give low values
[10] = S. cerevisiae deletion strains, locus YHR087W, strain rtc3, hits give low values
[11] = S. cerevisiae deletion strains, locus YJL187C, strain SWE1, hits give low values
[12] = S. cerevisiae deletion strains, locus YJR043C, strain POL32, hits give low values
[13] = S. cerevisiae deletion strains, locus YJR075W, strain HOC1, hits give low values
[14] = S. cerevisiae deletion strains, locus YKL190W, strain CNB1, hits give low values
[15] = S. cerevisiae deletion strains, locus YLR039C, strain RIC1, hits give low values
[16] = S. cerevisiae deletion strains, locus YLR058C, strain SHM2 (second series), hits give low values
[17] = S. cerevisiae deletion strains, locus YLR085C, strain ARP6, hits give low values
[18] = S. cerevisiae deletion strains, locus YLR262C, strain YPT6, hits give low values
[19] = S. cerevisiae deletion strains, locus YML094W, strain GIM5, hits give low values
[20] = S. cerevisiae deletion strains, locus YMR219W, strain ESC1, hits give low values
[21] = S. cerevisiae deletion strains, locus YMR263W, strain SAP30, hits give low values
[22] = S. cerevisiae deletion strains, locus YNL153C, strain GIM3, hits give low values
[23] = S. cerevisiae deletion strains, locus YNL298W, strain CLA4 (second series), hits give low values
[24] = S. cerevisiae deletion strains, locus YNL322C, strain KRE1, hits give low values
[25] = S. cerevisiae deletion strains, locus YNR030W, strain Alg12, hits give low values
[26] = S. cerevisiae deletion strains, locus YPL055C, strain LGE1, hits give low values
[27] = S. cerevisiae deletion strains, locus YPL241C, strain CIN2, hits give low values
[28] = S. cerevisiae deletion strains, locus YPR135W, strain CTF4, hits give low values

Measured: normalized growth

O=C(NNC(=S)NC1CC2C=CC1C2)c1cccnc1 (centres undefined)
inactive: [1] 0.985 | [2] 0.992 | [3] 0.971 | [4] 0.979 | [5] 0.992 | [6] 0.971 | [7] 0.977 | [8] 0.982 | [9] 0.908 | [10] 1.07 | [11] 0.989 | [12] 0.977 | [13] 0.986 | [14] 0.997 | [15] 0.812 | [16] 0.985 | [17] 0.938 | [19] 0.962 | [20] 0.993 | [21] 0.984 | S. cerevisiae deletion strains, locus YMR307W, strain GAS1, hits give low values 1.22 | [22] 0.993 | [23] 0.958 | [24] 0.993 | [25] 0.979 | [26] 0.979 | [27] 0.964 | [28] 0.92
active: [18] 0.809

O=C(NNC(=S)Nc1cccc(Cl)c1)c1cccnc1
inactive: [1] 1 | [2] 1 | [3] 0.976 | [4] 0.978 | [6] 0.969 | [7] 1.01 | [8] 0.97 | [9] 0.939 | [10] 0.992 | [11] 0.985 | [12] 0.999 | [13] 0.982 | [15] 1.03 | [16] 0.997 | [17] 0.885 | [18] 1.02 | [19] 0.965 | [20] 0.999 | [21] 0.949 | [22] 0.979 | [23] 0.98 | [24] 0.994 | [25] 0.956 | S. cerevisiae deletion strains, locus YOL006C, strain TOP1, hits give low values 0.803 | [26] 0.868 | [27] 0.972 | [28] 0.893

O=C(CSCc1c(Cl)cccc1Cl)NNC(=S)NC1CC2C=CC1C2 (centres undefined)
active: [5] 0.857 | [14] 0.762 | [15] 0.607 | [18] 0.59 | [19] 0.827 | S. cerevisiae deletion strains, locus YNL128W, strain TEP1, hits give low values 0.792 | [23] 0.658 | [25] 0.781 | [27] 0.696 | S. cerevisiae strains, strain wild type, hits give low values 0.746
inactive: [1] 0.99 | [2] 0.972 | [4] 0.94 | [6] 0.956 | [8] 0.97 | [9] 0.838 | [10] 1.06 | [11] 0.979 | [12] 0.971 | [13] 0.973 | [16] 1.01 | [17] 0.788 | [20] 1.01 | [21] 0.944 | [22] 0.955 | [24] 1.02 | [26] 0.867 | [28] 0.873
